One experiment has as its target PUM1 PUF domain R4-DYG (Homo sapiens, UniProt Q14671 828-1176, N971D;H972Y;Q975G). The experiment can be described thus: yeast three-hybrid, YBZ-1, SC-Leu-His + 0.5 mM 3-AT, 4 days. Conditions: tags: N-Gal4 AD-HA kept; label: inside an RPR1-promoter hybrid RNA with tandem MS2 sites; ssRNA. A digest of the protocol:
(§1)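 Repeat regions from input (SC-Leu) and selection (SC-Leu-His + 0.5 mM 3-AT) plates were PCR-amplified and Illumina-sequenced after four days of growth. The cells were strain YBZ-1 with a LexA–MS2 coat fusion and a HIS3 reporter, co-expressing Pumilio-1 PUF domain libraries and matching RNA elements from a centromeric plasmid. The interaction score is the log change in variant frequency from input to selection, taken in log2 with a pseudocount of 1 for absent variants.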
Sequence of PUM1 PUF domain R4-ACG (Q14671 828-1176 N971A/H972C/Q975G): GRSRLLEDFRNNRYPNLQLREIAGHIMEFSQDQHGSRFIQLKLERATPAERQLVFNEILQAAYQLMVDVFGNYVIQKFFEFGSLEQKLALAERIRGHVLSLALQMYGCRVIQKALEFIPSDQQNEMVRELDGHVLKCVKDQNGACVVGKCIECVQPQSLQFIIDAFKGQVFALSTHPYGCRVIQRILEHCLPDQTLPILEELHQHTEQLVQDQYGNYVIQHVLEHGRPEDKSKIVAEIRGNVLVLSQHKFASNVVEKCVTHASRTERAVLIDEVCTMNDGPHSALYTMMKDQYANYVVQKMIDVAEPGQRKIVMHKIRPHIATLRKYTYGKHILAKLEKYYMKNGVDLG
Turning to “GGCUAGAACUAGUGGAUCCCCCGGCGCCCGGCGGCUCGAGCCCGGGUAAGUGUACAUAGUCUGCAUGCCGCCGGGCGCCAUGCCUGCAGGUCGACUCUAGAAAACAUG”, the binding signal was 5.37 log2 enrichment (interaction score).
Turning to “GGCUAGAACUAGUGGAUCCCCCGGCGCCCGGCGGCUCGAGCCCGGGUAAGUGUAUAUAGUCUGCAUGCCGCCGGGCGCCAUGCCUGCAGGUCGACUCUAGAAAACAUG”, the binding signal is 6.59 log2 enrichment (interaction score).
With “GGCUAGAACUAGUGGAUCCCCCGGCGCCCGGCGGCUCGAGCCCGGGUAAGUGUAAAUAGUCUGCAUGCCGCCGGGCGCCAUGCCUGCAGGUCGACUCUAGAAAACAUG”, the binding signal is 6.38 log2 enrichment (interaction score).

The next experiment deals with PUM1 PUF domain R4-ACG (Homo sapiens, UniProt Q14671 828-1176, N971A;H972C;Q975G). The description is as above. Particulars: tags: N-Gal4 AD-HA kept; label: inside an RPR1-promoter hybrid RNA with tandem MS2 sites; ssRNA. A digest of the protocol:
as §1
With “GGCUAGAACUAGUGGAUCCCCCGGCGCCCGGCGGCUCGAGCCCGGGUAAGUGUACAUAGUCUGCAUGCCGCCGGGCGCCAUGCCUGCAGGUCGACUCUAGAAAACAUG”, the binding signal is 1.1 log2 enrichment (interaction score).
In the case of “GGCUAGAACUAGUGGAUCCCCCGGCGCCCGGCGGCUCGAGCCCGGGUAAGUGUAUAUAGUCUGCAUGCCGCCGGGCGCCAUGCCUGCAGGUCGACUCUAGAAAACAUG”, the binding signal was 0.66 log2 enrichment (interaction score).
Turning to “GGCUAGAACUAGUGGAUCCCCCGGCGCCCGGCGGCUCGAGCCCGGGUAAGUGUAAAUAGUCUGCAUGCCGCCGGGCGCCAUGCCUGCAGGUCGACUCUAGAAAACAUG”, the binding signal was 3.13 log2 enrichment (interaction score).

The target in the next experiment is PUM1 PUF domain R4-GRA (Homo sapiens, UniProt Q14671 828-1176, N971G;H972R;Q975A). The description is as above. Particulars: tags: N-Gal4 AD-HA kept; label: inside an RPR1-promoter hybrid RNA with tandem MS2 sites; ssRNA. The procedure, abridged: as §1
Sequence of PUM1 PUF domain R4-GRA (Q14671 828-1176 N971G/H972R/Q975A): as the sequence (Q14671 828-1176 N971A/H972C/Q975G) above, with A144G, C145R, G148A counted along it
Consider “GGCUAGAACUAGUGGAUCCCCCGGCGCCCGGCGGCUCGAGCCCGGGUAAGUGUACAUAGUCUGCAUGCCGCCGGGCGCCAUGCCUGCAGGUCGACUCUAGAAAACAUG”, for which the binding signal was 1.92 log2 enrichment (interaction score).
Consider “GGCUAGAACUAGUGGAUCCCCCGGCGCCCGGCGGCUCGAGCCCGGGUAAGUGUAUAUAGUCUGCAUGCCGCCGGGCGCCAUGCCUGCAGGUCGACUCUAGAAAACAUG”, for which the binding signal was 2.46 log2 enrichment (interaction score).
For the sequence “GGCUAGAACUAGUGGAUCCCCCGGCGCCCGGCGGCUCGAGCCCGGGUAAGUGUAAAUAGUCUGCAUGCCGCCGGGCGCCAUGCCUGCAGGUCGACUCUAGAAAACAUG”, the binding signal was 4.39 log2 enrichment (interaction score).
